Test results: PMC12136788
Residue numbers refer to the chain shown, from its start. The full ranking holds about 24,000 sequences; the median of “enrichment r” is about 0.99, and the highest 2% start at about 3.7. Many of the other results were omitted from the sample, so the highest values are more common in it than they were.

T1: UNK ZnF1-3 (human, UniProt Q9C0B0 31-174)
T1 sequence: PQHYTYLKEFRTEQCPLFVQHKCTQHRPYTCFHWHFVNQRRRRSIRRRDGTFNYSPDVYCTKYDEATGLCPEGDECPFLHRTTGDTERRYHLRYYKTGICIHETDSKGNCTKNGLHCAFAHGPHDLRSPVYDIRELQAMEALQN

B1: 129217275_129261777_1030_CDS_ENSMUSG00000036155_ENSMUST00000038361|mouse|control|control (ssRNA)
RNA: GGGAGUUCUACAGUCCGACGAUCGUAGCCAUCCAUAGGAGGCAAUACACAUUUUUCCUGAACUCCAUUAAUGAUAUCUGCCACAUUAAUUUUCUCAAGCGACACCAAGCUGGGGACAGCCGUGGUGGAGUUGGUGGAGUUCGCCAACAGAGGAUUGAGCAUCA
B2: 107042093_107043494_1117_CDS_ENSMUSG00000031878_ENSMUST00000034349|mouse|control|control (ssRNA)
RNA: GGGAGUUCUACAGUCCGACGAUCAACAGACUGAAGCAAUUUGGCAACGUGAUUGCCUACAGCAGCAGCAUCUUUCUUUGCUUUCUCUCGGUAAACAUUCUGCAGUUUUAUGUAUUUGUUUGAAUCUGCAAUCAUAUCAGGAAUCAACAGAGGAUUGAGCAUCA
B3: chr7:141441981:141441982:+_ENSG00000106028_ENST00000265304|hu_mus|hu_hu_hu_mus_False|58_58 (ssRNA)
RNA: GGGAGUUCUACAGUCCGACGAUCCUCAUGUCUUACAAACUGACGAAAUACCUGUAACACAGGUCUUCGAAACAUGGCUUCUAUUUUUCUUACAACCUAAUCUUUAGGCUUUUCCUAAAGGAAAGAAAGAAAAGAGAAAAAUGACAACAGAGGAUUGAGCAUCA
B4: chrX:16871948:16871949:-_ENSG00000102054_ENST00000404022|hu_mus|FALSE|FALSE (ssRNA)
RNA: GGGAGUUCUACAGUCCGACGAUCAGUAAAGAUUGCUUUAGCAUCCACAAUUUUGCCUUCCUUUGGUCCUGCAUUUAUAUCCCACAGGCAGACAGUAUGGUCAUCAGAUGCACUCAGGAGAUGCCCACUCAGAUUAGAAUUCCACAACAGAGGAUUGAGCAUCA
B5: chr22:35691198:35691199:+_ENSG00000100281_ENST00000216106|hu_mus|FALSE|FALSE (ssRNA)
RNA: GGGAGUUCUACAGUCCGACGAUCACAGUCCUGUGAGAAGCUUAGCUGUGACAGCAGUCGGGCUAUGGGAAGGAGUUCCCUAGGAUGCCAGCUGGCUACAUGGUCCCCAAAGGUUUACUGUGAUGCUGCCUCGUUCCAUCCAGGCAACAGAGGAUUGAGCAUCA
B6: chr9:14812383:14812384:-_ENSMUSG00000031934_ENSMUST00000164273|mus_mus|mus_mus_mus_hu_True|48_48 (ssRNA)
RNA: GGGAGUUCUACAGUCCGACGAUCAUAGCCCAGGUAGAUACACGCUAACAGUAUAAUGAUGAGUGUCAGCAGGCGGCAGCUAAUGUAUUUCAUGAUUAAAUUAUUAGAAUUUUUCUUUGUCUUCAAGUACUGCUCCACAAUUGGCAACAGAGGAUUGAGCAUCA
B7: chr9:14812383:14812384:-_ENSMUSG00000031934_ENSMUST00000164273|mus_mus|mus_mus_mus_hu_True|38_48 (ssRNA)
RNA: B6 RNA with U101G, U103C
B8: chr9:14812383:14812384:-_ENSMUSG00000031934_ENSMUST00000164273|mus_mus|mus_mus_mus_hu_True|28_48 (ssRNA)
RNA: B6 RNA with A108G, U111C, C114U
B9: chr1:6284582:6284583:-_ENSG00000116237_ENST00000343813|hu_hu|FALSE|FALSE (ssRNA)
RNA: GGGAGUUCUACAGUCCGACGAUCAGCUAGGAAUACCCCUUUGAAUGUGUACUGCUACUUAUAAAAAAUAGGUAUGUAGCUAUGAUUAAAUAGAUGAAGGGCCAAAGCAUCCUAUGAGGAAGUAUUUUUAAAAUUGUAUAGAUGCAACAGAGGAUUGAGCAUCA
B10: chrX:98862621:98862622:+_ENSMUSG00000034160_ENSMUST00000044475|mus_hu|mus_mus_mus_hu_False|78_78 (ssRNA)
RNA: GGGAGUUCUACAGUCCGACGAUCCUGCAUCUCCUUUAGAGUGUUUCCCAUAUUAGAAUAAGCAUCAGCAAAGGUAGGACUGAUUCGAAUAGCCUCCUUAUAAUGCAUCAGAGCUUCCUGCAGUUUUCCCUGCUGCUGCAGUACCAACAGAGGAUUGAGCAUCA
B11: chr1:6284582:6284583:-_ENSG00000116237_ENST00000343813|hu_hu|motif|central (ssRNA)
RNA: B9 RNA with U80G, A81G
B12: chr12:1897663:1897664:+_ENSG00000006831_ENST00000357103|hu_mus|FALSE|FALSE (ssRNA)
RNA: GGGAGUUCUACAGUCCGACGAUCGCUUUGUGAUUUCAGCAACUUAUAGAGGGGAGAGAGGAAAUACUGAAAAAGGCCACUAUUUAAUGAUGAGAGAGUGAAGGUGUACAGGUUCCUAACCAGCCUAGGGCCAAAAAAGGAGACCAACAGAGGAUUGAGCAUCA
B13: chr9:14812383:14812384:-_ENSMUSG00000031934_ENSMUST00000164273|mus_mus|mus_mus_mus_hu_True|68_98 (ssRNA)
RNA: B6 RNA with C42U, U45C, G68C, G72C, U87C, C90G
B14: chr12:1897663:1897664:+_ENSG00000006831_ENST00000357103|hu_mus|motif|central (ssRNA)
RNA: B12 RNA with U80G, A81G
B15: chr2:217001844:217001845:+_ENSG00000079246_ENST00000392132|hu_hu|hu_hu_hu_mus_False|98_108 (ssRNA)
RNA: GGGAGUUCUACAGUCCGACGAUCACCGACUUGAGGAUUAGCUCUUUUGUCAUAAGCAUAUCGGACGAUGGCGACCAUGUUUAACUCAUCCAAAGCAUGAACGAGAGAGGAAAGGGCAACAGCUGCCGCCUCAUCAUCCUUUGCCAACAGAGGAUUGAGCAUCA
B16: 31404426_31405736_1086_CDS_ENSG00000196792_ENST00000355683|human|control|control (ssRNA)
RNA: GGGAGUUCUACAGUCCGACGAUCAGUCACUAAAAAAUCAAAUUCUUUCAGUGCUUCCUCAGUAUCAGGAUCGUCAGUUAGGUCAGCAGCUAAACCUUCAUUACCUAUUUUAUGUUUAUUCAUCCGAUGUUUGUCUUUUCCUUCCAACAGAGGAUUGAGCAUCA
B17: 126502921_126503041_1455_ncRNA_ENSMUSG00000006728_ENSMUST00000140254|mouse|control|control (ssRNA)
RNA: GGGAGUUCUACAGUCCGACGAUCUGGUCGGCUUCAGAGUUUCCACAGAAGAGAGGCCUAAGGCAGAAAAAGACUCAAAGUAUGUGUUAUAUCAAAAAUAGGGGAGUGGGGGCUGGAGAGACGGCUCAGCAGAUAAGACUGCUCCAACAGAGGAUUGAGCAUCA
B18: chrX:132781199:132781200:+_ENSMUSG00000042712_ENSMUST00000048687|mus_hu|FALSE|FALSE (ssRNA)
RNA: GGGAGUUCUACAGUCCGACGAUCUGCUAAUAAAAAGCAAGCUAUAUGGUAUUGUUAAUAUCAGAUAAAAAUCAAGGUAAACUACAUUAAAUAGGGGUAAGGAUGGUUUCGAUUAACCUUCCAACGCAUCACUAUAAGUUUGUUCAACAGAGGAUUGAGCAUCA
B19: chr15:90999404:90999405:+_ENSG00000140575_ENST00000268182|hu_hu|FALSE|FALSE (ssRNA)
RNA: GGGAGUUCUACAGUCCGACGAUCCUGCAGAGUCUUUUGGGCAUCACCUUCAUCCAGGGCUUCAUUAAUUAAACCAAUGGCUAAAAUCCUCUCAUGUUCCUCUUGCACCACCAGGUUCACAUGGUCCACGCAAGCUUGGAUAUCCAACAGAGGAUUGAGCAUCA
B20: chrX:132781199:132781200:+_ENSMUSG00000042712_ENSMUST00000048687|mus_hu|motif|central (ssRNA)
RNA: B18 RNA with U82G, A83G
B21: chr7:34932688:34932689:-_ENSMUSG00000052997_ENSMUST00000102746|mus_mus|FALSE|FALSE (ssRNA)
RNA: GGGAGUUCUACAGUCCGACGAUCCAAGAGCUUCUUUCUUGGGUUUGGCUGCUUAUUCAAAAAAAUAGUUCUACACUGGUCUAUUUUUCCAGAUAAAAUCUUUAAUCCUUCCAACACUAUCAAGCCGGCGAUCACUGCAUUAGUCAACAGAGGAUUGAGCAUCA
B22: 63494515_63562186_783_3pUTR_ENSMUSG00000025964_ENSMUST00000114107|mouse|control|control (ssRNA)
RNA: GGGAGUUCUACAGUCCGACGAUCUAGUGGAUCUCCACGUAGUCAGAAGAUAGCAAACCAUUGUUCAGUGUGAGGUCAAGAAUGAACUUGGAGCCGAAAGCUUCGAUCUGGAAGCUUGCCUGGGCCAGAUGCACAGCCUUAUUGCAACAGAGGAUUGAGCAUCA

Molecular target: T1, UNK ZnF1-3
Experiment: nsRBNS (natural sequence RNA bind-n-seq); RBNS binding buffer (assumed for nsRBNS): 25 mM Tris pH 7.5, 150 mM KCl, 3 mM MgCl2, 0.01% Triton X-100, 500 ug/ml BSA, 20 U/ml SUPERase-In, 4 C; UNK is unkempt and MSI1 is Musashi-1; names of the RNAs are library labels; protein concentration not given here; high values mean tight binding

Binder | binding signal
B1 | 1.11 enrichment R
B2 | 1.02 enrichment R
B3 | 0.678 enrichment R
B4 | 1.03 enrichment R
B5 | 1.01 enrichment R
B6 | 3.85 enrichment R
B7 | 1.52 enrichment R
B8 | 3.67 enrichment R
B9 | 6.19 enrichment R
B10 | 1.09 enrichment R
B11 | 6.98 enrichment R
B12 | 3.52 enrichment R
B13 | 1.27 enrichment R
B14 | 3.48 enrichment R
B15 | 2.19 enrichment R
B16 | 0.927 enrichment R
B17 | 3.33 enrichment R
B18 | 5.13 enrichment R
B19 | 1.38 enrichment R
B20 | 5.74 enrichment R
B21 | 1.12 enrichment R
B22 | 1.25 enrichment R
